{
  "source": "paper PMC5540273",
  "about": "(PLoS ONE, 2017);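 note: KINOMEscan kinase panel screen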",
  "data": [
    {"test_system": "FRK", "settings": "concentration: 1 μM,replicates: in singlicate; n = 1", "units": {"%Inh": "%"}, "values": [
      {"smiles": "CN(C)CCOc1ccc(-c2cc(-c3c[nH]nc3-c3ccccn3)ccn2)cc1", "note": "[GW835314]", "%Inh": 10},
      {"smiles": "C[C@@H]1CCN(C(=O)CC#N)C[C@@H]1N(C)c1ncnc2[nH]ccc12", "%Inh": 0},
      {"smiles": "Cl.Cl.NC[C@H](CC1CCCCC1)NC(=O)c1cc(Br)c(-c2ccnc3[nH]ccc23)s1", "note": "[GSK1581427]", "%Inh": 19},
      {"smiles": "Cl.Cl.NC[C@H](Cc1ccc(C(F)(F)F)cc1)NC(=O)c1cc(Br)c(-c2ccnc3[nH]ccc23)s1", "note": "[GSK1487252]", "%Inh": 15},
      {"smiles": "Cl.Oc1cc(-c2nc(-c3ccccc3)[nH]c2-c2ccncc2)ccc1Cl", "note": "[SB-386023]", "%Inh": 73},
      {"smiles": "C[C@H]1Oc2cc(cnc2N)-c2c(nn(C)c2C#N)CN(C)C(=O)c2ccc(F)cc21", "%Inh": 92},
      {"smiles": "C[C@@H](Oc1cc(-c2cnn(C3CCNCC3)c2)cnc1N)c1c(Cl)ccc(F)c1Cl", "%Inh": 36},
      {"smiles": "CCn1c(-c2nonc2N)nc2c(C#CC(C)(C)O)nc(OCCN)cc21.Cl.Cl", "note": "[GSK902056]", "%Inh": 6},
      {"smiles": "CCN(CC)CCOc1ccc(Nc2ncc3cc(-c4c(Cl)cccc4Cl)c(=O)n(C)c3n2)cc1", "note": "[SB-601273]", "%Inh": 100}
    ]},
    {"test_system": "FYN", "settings": "concentration: 1 μM,replicates: in singlicate; n = 1", "units": {"%Inh": "%"}, "values": [
      {"smiles": "C=CC(=O)Nc1cc2c(Nc3ccc(F)c(Cl)c3)ncnc2cc1OCCCN1CCOCC1", "note": "[GW781483]", "%Inh": 0},
      {"smiles": "CC(C)Nc1cc(-c2ccc3c(N)n[nH]c3c2)nc(N)n1", "note": "[GSK2221681]", "%Inh": 33},
      {"smiles": "COc1ccc(C[C@@H](CN)NC(=O)c2cc(Br)c(-c3ccnc4[nH]ccc34)s2)cc1.Cl.Cl", "note": "[GSK1389063]", "%Inh": 0},
      {"smiles": "Cc1occc1-c1nc(N)c(OC[C@@H](N)Cc2c[nH]c3ccccc23)cc1-c1cc2c(C)n[nH]c2cn1", "note": "[GSK1660450]", "%Inh": 87},
      {"smiles": "Cc1ccc2c(-c3ccncc3)c(-c3ccc(F)cc3)nn2c1.Cl", "note": "[GW461484]", "%Inh": 26},
      {"smiles": "O=C(NCCCN1CCOC1=O)c1cnc(NCc2cc(Cl)ccc2Cl)nc1NC1CCCC1", "%Inh": 12},
      {"smiles": "Cc1n[nH]c2ccc(-c3cc(OC[C@@H](N)Cc4ccccc4)cnc3-c3ccoc3)cc12.O=C(O)C(F)(F)F.O=C(O)C(F)(F)F", "note": "[GSK507358]", "%Inh": 12},
      {"smiles": "Cc1cc2cn[nH]c2cc1-c1cccc2c(N)c(C(N)=O)nnc12", "%Inh": 20},
      {"smiles": "NC(=O)c1cc(-c2ccccc2)cc2c(C3CCNCC3)c[nH]c12", "note": "[GSK301362]", "%Inh": 21},
      {"smiles": "Cc1ccc(-n2nc(C(C)(C)C)cc2NC(=O)Nc2ccc(OCCN3CCOCC3)c3ccccc23)cc1", "note": "[GW839464]", "%Inh": 0},
      {"smiles": "CC(C)N1C(=O)Cc2cc(Nc3ncc(C(F)(F)F)c(NCc4cccc(S(C)(=O)=O)c4)n3)ccc21", "%Inh": 4},
      {"smiles": "O=C(NCCNc1ccnc(NCc2ccc(F)cc2)n1)c1cc2ccccc2s1", "note": "[GSK1379944]", "%Inh": 17},
      {"smiles": "CNC(=O)c1ccccc1Sc1ccc2c(/C=C/c3ccccn3)n[nH]c2c1", "%Inh": 14},
      {"smiles": "Nc1nc(Nc2ccccc2)cc(-c2ccc3c(N)n[nH]c3c2)n1", "note": "[GSK2225749]", "%Inh": 12},
      {"smiles": "CCN(CC)CCCCNc1ncc2cc(-c3c(Cl)cccc3Cl)c(NC(=O)NC(C)(C)C)nc2n1", "%Inh": 87},
      {"smiles": "Cc1cc(C(=O)Nc2ccc(Oc3ccc4nc(NC(=O)C5CC5)cn4n3)cc2)nn1-c1ccccc1", "%Inh": 13},
      {"smiles": "CN(C)CC(O)COc1ccc(Nc2nccc(-c3cnn4nc(N5CCOCC5)ccc34)n2)cc1", "note": "(stereo not drawn) [GW767488]", "%Inh": 15},
      {"smiles": "Cl.Cl.Nc1nc(-c2ccc3c(N)n[nH]c3c2)cc(N2CCCC(NC(=O)c3ccccc3)C2)n1", "note": "(stereo not drawn) [GSK2286775]", "%Inh": 34},
      {"smiles": "CN(C)CCOc1ccc(-c2cc(-c3c[nH]nc3-c3ccccn3)ccn2)cc1", "note": "[GW835314]", "%Inh": 15},
      {"smiles": "C[C@@H]1CCN(C(=O)CC#N)C[C@@H]1N(C)c1ncnc2[nH]ccc12", "%Inh": 8},
      {"smiles": "Cl.Cl.NC[C@H](CC1CCCCC1)NC(=O)c1cc(Br)c(-c2ccnc3[nH]ccc23)s1", "note": "[GSK1581427]", "%Inh": 25},
      {"smiles": "Cl.Cl.NC[C@H](Cc1ccc(C(F)(F)F)cc1)NC(=O)c1cc(Br)c(-c2ccnc3[nH]ccc23)s1", "note": "[GSK1487252]", "%Inh": 15},
      {"smiles": "Cl.Oc1cc(-c2nc(-c3ccccc3)[nH]c2-c2ccncc2)ccc1Cl", "note": "[SB-386023]", "%Inh": 40},
      {"smiles": "C[C@H]1Oc2cc(cnc2N)-c2c(nn(C)c2C#N)CN(C)C(=O)c2ccc(F)cc21", "%Inh": 19},
      {"smiles": "C[C@@H](Oc1cc(-c2cnn(C3CCNCC3)c2)cnc1N)c1c(Cl)ccc(F)c1Cl", "%Inh": 15},
      {"smiles": "CCn1c(-c2nonc2N)nc2c(C#CC(C)(C)O)nc(OCCN)cc21.Cl.Cl", "note": "[GSK902056]", "%Inh": 0},
      {"smiles": "CCN(CC)CCOc1ccc(Nc2ncc3cc(-c4c(Cl)cccc4Cl)c(=O)n(C)c3n2)cc1", "note": "[SB-601273]", "%Inh": 100}
    ]}
  ]
}
